# About 2,700 (4%) of roughly 68,000 compounds showed an effect of 50% or more. The full list was thinned out, with strong results kept by preference.
# Test system: Plasmodium berghei
# Assay: Screen against P. berghei liver stage (PbLuc), transformed with Luciferase, at 2uM
# Type: functional, HepG2
# Conditions: tested at 2 uM
row,SMILES,INHIBITION
1,O=C(Nc1ccc(N2CCCCC2)nc1)N1CCc2sccc2C1,-4.09%
2,CC(c1ccc(C(=O)NCCc2nc(N)cc(O)n2)o1)N1CCCCC1 (stereo unspecified),-24.78%
3,Cc1cc(CNCc2c(C(C)C)nn(C)c2N2CCOCC2)no1,22.16%
4,CCn1cnnc1C1CCN(C(=O)c2ccc3ccccc3n2)CC1,-6.48%
5,CN(Cc1cccnc1)C[C@H]1OC[C@@H]2CCN(C(=O)C3CC3)C[C@@H]21,8.62%
6,Cc1nc(C2(O)CCCNCC2)sc1CCOc1ccccc1Cl (stereo unspecified),-16.62%
7,O=C(CCCc1nc(-c2ccccc2)no1)N1CCN(CCO)CC1,41.76%
8,CCCNC(=O)C1CCN(Cc2csc(C(C)(C)C)n2)CC1,-21.58%
9,Cc1nc(N2CCOCC2)nc2c1CCN(C(=O)NC1CCCC1)CC2,51.57%
10,CCC(NC1CSCCSC1)c1ccc(S(C)(=O)=O)cc1 (stereo unspecified),9.51%
11,Cc1nc(NCc2noc(C3CCCO3)n2)c2sccc2n1 (stereo unspecified),61.69%
12,Cc1noc(CCCNS(=O)(=O)N2CCCC2c2ccco2)n1 (stereo unspecified),41.52%
13,CCOc1nnc(CN2CCCC(c3nc4ccccc4[nH]3)C2)s1 (stereo unspecified),53.63%
14,O=C(c1ccnnc1)N1CCC2(CC1)CN(c1ccccn1)CCO2,-0.91%
15,Cc1cccc(CN2C[C@@H]3CN(C(=O)[C@H]4CCCO4)C[C@@H]3C2=O)c1,19.64%
16,COc1ncnc(N(C)C)c1NC(=O)Cc1cc(F)ccc1F,-73.79%
17,O=C(Cn1cccn1)Nc1ccc(N2CCOCC2)cc1,45.12%
18,Cc1cc(C(=O)N2CC[C@@H]3CN(CCC(C)C)S(=O)(=O)[C@@H]3CC2)no1,36.44%
19,CCN(C)C[C@@H]1CN(C(=O)c2cc(-c3ccc(F)cc3)n[nH]2)C[C@@H]1CO,54.49%
20,Cc1cccc(C(C)CNS(=O)(=O)CCCC#N)c1 (stereo unspecified),16.95%
21,Cc1noc(C)c1-c1cccc(CC2CCN(C(=O)c3cc[nH]n3)C2)n1 (stereo unspecified),-8.23%
22,COCCS(=O)(=O)c1ncc(CN(C)C)n1Cc1ccccc1,29.41%
23,c1ccc(-c2noc(C3CCN(CCCn4cncn4)CC3)n2)cc1,57.75%
24,COc1cccc(C2c3c(n[nH]c3C)N=C3COC(=O)C32)c1OC (stereo unspecified),-35.07%

row,SMILES,INHIBITION
1,CC(C)(O)CN1CCN(C(=O)c2sccc2C#N)CC1,-29.69%
2,COC(=O)COc1cc(NCc2c(C)noc2C)c(Cl)cc1C,-55.9%
3,O=C(c1cccc(S(=O)(=O)NCCCn2cccn2)c1)N1CCOCC1,30.8%
4,CC(C)c1nn(C)c(N(C)C)c1CNCc1ccc2c(c1)OCCO2,66.2%
5,CCOc1ccc(S(=O)(=O)N(C)Cc2cnn(CC)c2)cc1,-44.7%
6,Cc1ncc2c(n1)CN(CC(=O)Nc1c(C)nn(C)c1C)CC2,64.16%
7,CN1C(=O)c2ccc(C(=O)N(Cc3cnn(C)c3)C3CC3)cc2C1=O,21.14%
8,NC(=O)C1CN(C(=O)Nc2ccc(SC(F)(F)F)cc2)CCO1 (stereo unspecified),-31.17%
9,O=C(CSC1CCCC1)N1CCN(c2ccc(-n3cncn3)nn2)CC1,15.96%
10,CC(C)(CO)CCCNC(=O)NC1(c2cccc(F)c2)CC1,57.16%
11,O=C(Nc1ccccc1)N1CCC2(CC(=O)N(c3ccsc3)C2)C1 (stereo unspecified),57.31%
12,CCCc1nc(CNC(C)Cn2cccn2)cs1 (stereo unspecified),-6.71%
13,O=C(NCCNc1ncccn1)N1CCc2ccccc2C1,-17.17%
14,Cc1noc(C)c1CN1C(=O)[C@@H]2CC[C@H]1CN(Cc1cccc(O)c1)C2,30.42%
15,Cc1nc2c(cc1C(=O)O)CCN(CC1CC1)CC2,-14.21%
16,COCC(=O)N1CC[C@]2(O)CCN(Cc3ccsc3)C[C@@H]2C1,19.49%
17,COc1ccccc1C(=O)N1CCN(C(=O)CCn2ccnc2)CC1,51.4%
18,Cc1cc(C)c(CNC(=O)C2COc3ccccc3C2)c(=O)[nH]1 (stereo unspecified),-68.78%
19,CN(C)c1nccc(N(C)Cc2ncnn2C)n1,65.42%
20,O=C(CCC1CCCC1)N1CCCC(c2ncc3c(n2)CCNC3)C1 (stereo unspecified),24.89%
21,CCc1noc(CNc2ccc(C(=O)N3CCCC3)cc2C)n1,24.15%
22,Cc1ncccc1CNc1ccc(OCCO)nc1,3.49%
23,CCC(C)C(=O)N(C)Cc1cc(F)ccc1N1CCC(OC)CC1 (stereo unspecified),15.56%
24,COc1ccccc1-n1nc(C(C)C)nc1Cc1nnc(N)s1,49.32%

row,SMILES,INHIBITION
1,O=C(Cc1ccc(F)cc1)NCCNCc1cccc(O)c1,-49.9%
2,CCC(CN1CCCC1)NC(=O)C1(c2cccc(F)c2)CC1 (stereo unspecified),6.64%
3,Cc1nccn1CCC1CCCCN1Cc1cnc(N(C)C)nc1 (stereo unspecified),-4.51%
4,Cc1cc(CN(C)C2CCCN(Cc3noc(C)n3)C2)no1 (stereo unspecified),80.46%
5,CN1CCCC(N2CCN(c3nc4ccccn4c3C#N)CC2)C1 (stereo unspecified),38.1%
6,CC(=O)N[C@@H]1CN(Cc2oc3ccccc3c2C)C[C@H]1c1ccc(C)o1,3.92%
7,CC(C)N1CC[C@H]2[C@H](C[C@@H](Cn3cncn3)N2c2nccs2)C1,27.61%
8,Cc1cc(-c2nccs2)nc(C2CCN(Cc3ccc(F)cc3)CC2)n1,-12.17%
9,COc1ccc2c(C)nc(N3CCN([C@H]4CCCC[C@@H]4O)CC3)nc2c1,-104.21%
10,Cc1nc(C(=O)N2CCCC(c3nc(C(C)C)cs3)C2)c[nH]1 (stereo unspecified),77.56%
11,O=C(NCCc1ccncc1)c1ccc(N2CCOCC2)cc1,68.9%
12,N#Cc1ccc(CN2CCNC(=O)C2c2cccs2)cc1 (stereo unspecified),-15.67%
13,Cc1cc(CNCC2Cn3nnc(C)c3CO2)oc1C (stereo unspecified),26.42%
14,CC(C)n1cc(C(=O)N2CCC(n3cc(C(C)(C)C)nn3)CC2)cn1,22.39%
15,O=C(c1ccncc1)N1C[C@H]2CC[C@@H](C1)N(C(=O)C1CCCC1)C2,63.1%
16,CCN(Cc1cc(=O)n2cc(Br)ccc2n1)C1CC1,-15.9%
17,Cc1ccsc1CNC(=O)CSc1nnc[nH]1,5.98%
18,Cn1cc(N2C[C@@H]3CN(CC4CCOCC4)C[C@@H]3C2=O)cn1,-1.69%
19,CC(=O)Nc1ccc(S(=O)(=O)N2CCOC(Cn3ccnc3)C2)cc1 (stereo unspecified),1.92%
20,Cc1nc(C(C)C)sc1C(C)N(C)C(=O)c1ccc(=O)n(C)c1 (stereo unspecified),-11.76%
21,Cc1cc(C)n(CC2CN(CC(=O)NCc3ccccn3)CCO2)n1 (stereo unspecified),-12.05%
22,Cn1c(N2CCOCC2)nc2cc(C(=O)N3CCC(O)(CO)C3)ccc21 (stereo unspecified),-2.63%
23,Cn1ncc2c1CCCN(C(=O)C1CCC1)C2,7.46%
